Sampled rows, rich in hits. Any-hit rate of the full collection: about 9.2%.
NPC1 prom act: NPC1 promoter activation; Huh7 NPC1 promoter luciferase reporter, 24 h; Potency, µM (highest dose often 9.22 µM), most hits filed as activators; 320,000 compounds, 2.4% hits; AID 485313; note: nearly all actives have a fitted effect of over 60% in size
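Cells: Huh7 expressing luciferase under the NPC1 promoter, 1500/well. Seeded 2 h, compound added, incubated 24 h at 37 °C. Luciferase reagent, 10 min ambient, then luminescence.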
FLuc counter: counter-screen for miR-21 project: firefly luciferase inhibitors or activators; AID 588342; purified FLuc, Km substrates, luminescence inhibition; Potency, µM (series often up to 57.5 µM), hits mostly inhibitors; 360,000 compounds, 6.9% hits; note: nearly all actives have a fitted effect of over 55% in size
Target sequence (P08659 whole entry, looked up): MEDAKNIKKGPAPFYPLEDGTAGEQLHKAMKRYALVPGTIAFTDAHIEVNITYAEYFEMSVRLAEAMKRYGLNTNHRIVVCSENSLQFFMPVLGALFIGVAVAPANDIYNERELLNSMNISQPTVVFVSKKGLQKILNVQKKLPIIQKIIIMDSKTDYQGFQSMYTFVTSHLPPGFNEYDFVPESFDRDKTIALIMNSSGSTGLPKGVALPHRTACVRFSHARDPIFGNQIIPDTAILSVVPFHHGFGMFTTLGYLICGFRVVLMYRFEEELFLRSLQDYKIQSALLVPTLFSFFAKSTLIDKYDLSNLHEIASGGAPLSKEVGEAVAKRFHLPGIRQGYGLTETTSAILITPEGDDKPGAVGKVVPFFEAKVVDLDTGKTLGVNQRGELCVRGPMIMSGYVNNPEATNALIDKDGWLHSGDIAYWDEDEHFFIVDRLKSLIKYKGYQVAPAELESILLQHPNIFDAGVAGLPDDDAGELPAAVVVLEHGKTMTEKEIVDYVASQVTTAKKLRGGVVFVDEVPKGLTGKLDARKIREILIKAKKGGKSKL
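Biochemical qHTS of compounds, final roughly 60 µM downward over six points, against 10 nM purified firefly luciferase using Km concentrations of substrates (10 uM D-luciferin, 10 uM ATP) in Tris acetate pH 7.5 buffer; luminescence output.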
ELG1 repair inh: inhibitors of ELG1-dependent DNA repair in HEK293T cells; HEK293T ELG1-luciferase reporter, luminescence, 16 h; DNA damage induced by 5-fluorouridine; Potency, µM (titrated, usually from 46.1 µM), usual class: inhibitors; 330,000 compounds, 2.3% hits; AID 504467; note: nearly all actives have a fitted effect of over 55% in size
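Cells (2,000 per well) received 5-fluorouridine plus test compound or DMSO and were incubated 16 hr at 37 °C, 5% CO2. Luciferase activity was read by luminescence 30 min after ONE-Glo addition; signal suppression marked inhibition of damage-induced ELG1 function.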
ELG1 genotox: genotoxicity induction in ELG1-luciferase HEK293T cells. 330,000 compounds, 1.3% hits. Potency, µM (top dose mostly 46 µM), most hits filed as activators. AID 504466. HEK293T ELG1-luciferase reporter, luminescence, 16 h; note: nearly all actives have a fitted effect of over 60% in size
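DMSO vehicle served as control against compound-treated ELG1-luciferase HEK293T cells; exposure lasted 16 hr at 37 °C and 5% CO2, followed by ONE-Glo luminescence detection after 30 min.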
SMN2 splice up: increases expression of the SMN2 splice variant; HEK293 SMN2-luciferase splicing reporter, luminescence, 30-36 h; Potency, µM (top dose mostly 46.1 µM), usual class: activators; 210,000 compounds, 2.8% hits; note: nearly all actives have a fitted effect of over 55% in size
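HEK293 cells carry an SMN2 minigene-luciferase reporter in which exon 7 inclusion puts luciferase in frame. Cells were seeded at 2000 cells/well, attached for 10-12 hours, then exposed to compounds for 30-36 hours at 37C before ONE-Glo luminescence.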
Rab9 promoter act: activators of Rab9 promoter; Huh7 Rab9 promoter-luciferase reporter, luminescence, 24 h; Potency, µM (doses to about 9.22 µM), most hits filed as activators; 320,000 compounds, 2.8% hits; AID 485297; note: nearly all actives have a fitted effect of over 60% in size
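Huh7 cells stably carrying Rab9 promoter–luciferase reporter, plated 1500 cells/well, compound added after 2 h and incubated 24 h at 37 °C; luciferase luminescence then read after 10 min with detection reagent.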
Large screens that a line does not name were inactive. Calls come from the whole dose curve; as a rule, active = well fitted curve in the direction sought with a large enough effect; inconclusive = small, poorly fitted or top-dose-only effect, or another doubt; inactive = no such curve, though single readings can be large; an effect the other way counts as inactive or inconclusive.

Cc1ccc2oc(-c3ccc(C)c(NC(=S)NC(=O)c4cccs4)c3)nc2c1	FLuc counter 6µM, ELG1 repair inh inconclusive, ELG1 genotox 8.2µM, SMN2 splice up inconclusive
O=C(NCC1CCCO1)c1ccccc1-c1nc(-c2ccc(F)cc2)no1 (stereo not given)	FLuc counter inconclusive, ELG1 repair inh inconclusive
N#C/C(=C\c1cccnc1)c1ccc(Br)cc1	FLuc counter inconclusive (no result: SMN2 splice up)
Cc1ccc(/C=C2\SC(=S)N(CCCC(=O)Nc3ccccn3)C2=O)cc1	FLuc counter 13.5µM, ELG1 repair inh inconclusive
COc1ccccc1Nc1nnc(SCC(=O)NC2CC2)s1	ELG1 repair inh inconclusive (no result: SMN2 splice up)
COc1cccc(/C=N/NC(=O)CCn2c3ccccc3c3ccccc32)c1	none
COc1cc(-c2nnn(CC(=O)N3CCOCC3)n2)cc(OC)c1OC	none
CCOC(=O)Cc1csc(NC(=O)c2ccc3c(c2)OCO3)n1	FLuc counter 12µM, SMN2 splice up inconclusive
CCn1cc(S(=O)(=O)c2ccccc2)c(=O)c2cc(F)c(N3CCCCCC3)cc21	none (no result: NPC1 prom act, ELG1 repair inh, ELG1 genotox, SMN2 splice up, Rab9 promoter act)
CC(O)C(=O)O (stereo not given)	none (no result: NPC1 prom act, FLuc counter, ELG1 repair inh, ELG1 genotox, Rab9 promoter act)
CSc1cccc(NC(=O)Cn2c3ncccc3c(=O)n2-c2ccc(C)cc2)c1	none (no result: NPC1 prom act, ELG1 repair inh, ELG1 genotox, SMN2 splice up, Rab9 promoter act)
O=C1/C(=C/c2ccccn2)SC(=S)N1CCc1ccccc1	NPC1 prom act inconclusive, ELG1 repair inh inconclusive, ELG1 genotox inconclusive, Rab9 promoter act 3.55µM (no result: SMN2 splice up)
COC(=O)C1C(=O)c2c([nH]c(C(=O)OC3CCCCCC3)c2C)CC1C (stereo not given)	NPC1 prom act inconclusive, FLuc counter inconclusive, ELG1 repair inh inconclusive, ELG1 genotox 18µM, SMN2 splice up inconclusive, Rab9 promoter act inconclusive
CC1Cn2c(C(=O)NCCc3ccc(Cl)cc3)cc3cccc(c32)S1 (stereo not given)	none (no result: NPC1 prom act, ELG1 repair inh, ELG1 genotox, SMN2 splice up, Rab9 promoter act)
O=C(Nc1c(C(=O)Nc2cccc(F)c2)oc2ccccc12)c1ccc2c(c1)OCO2	FLuc counter 8.5µM, ELG1 genotox inconclusive
COCCOC(=O)c1[nH]c2c(c1C)C(=O)C(C(=O)OC)C(C)C2 (stereo not given)	NPC1 prom act inconclusive, FLuc counter 9.5µM, ELG1 repair inh inconclusive, ELG1 genotox 16µM, SMN2 splice up 11µM, Rab9 promoter act 3.5µM
O=C(c1cc(-c2ccccc2Cl)nc2ccccc12)N1CCC1	none (no result: SMN2 splice up)
CC(=O)Nc1ccc(SCC(=O)NC(=O)c2ccc(S(=O)(=O)N(C)C)cc2)cc1	none (no result: NPC1 prom act, FLuc counter, SMN2 splice up, Rab9 promoter act)
Oc1ccc(-c2nnc(-c3ccc(O)cc3)nn2)cc1	NPC1 prom act 3.2µM, FLuc counter 2.7µM, ELG1 repair inh inconclusive, SMN2 splice up 14µM, Rab9 promoter act 4µM
N#C/C(=C\c1cc([N+](=O)[O-])c(N2CCCCC2)cc1N1CCCCC1)c1nn(-c2ccccc2)c(N)c1C#N	none
N#C/C(=N/Nc1ccccc1F)C(=N)N1CCOCC1	ELG1 repair inh inconclusive
Cc1ccc(C(=O)OCC(=O)NC2CCCCC2)cc1S(=O)(=O)N1CCCCC1	none (no result: SMN2 splice up)
Nc1cc(=O)[nH]c(SCC(=O)N2N=C(c3ccc4ccccc4c3)CC2c2ccccc2)n1 (stereo not given)	none (no result: SMN2 splice up)
O=C(CSc1nnc(-c2ccncc2)o1)Nc1cc(F)ccc1F	NPC1 prom act 2.82µM, ELG1 repair inh inconclusive, ELG1 genotox inconclusive, Rab9 promoter act 2.82µM (no result: SMN2 splice up)
COc1ccc(C2C(C(=O)Nc3ccccc3OC)=C(C)Nc3c(C(=O)Nc4ccccc4)cnn32)c(OC)c1 (stereo not given)	none (no result: NPC1 prom act, ELG1 repair inh, ELG1 genotox, SMN2 splice up, Rab9 promoter act)
Cc1cc(C)n2nc(-c3cccc(Br)c3)cc2n1	NPC1 prom act inconclusive, FLuc counter 8.49µM, ELG1 repair inh inconclusive, ELG1 genotox inconclusive, Rab9 promoter act inconclusive (no result: SMN2 splice up)
CCOCCCNc1ncnc2c1[nH]c1ccccc12	FLuc counter inconclusive, ELG1 repair inh 15µM
CCc1cc(C=NC2CCCCC2)c(O)s1	NPC1 prom act inconclusive, FLuc counter inconclusive, ELG1 repair inh inconclusive, Rab9 promoter act 3.5µM
O=S(=O)(c1ccc2nc(Nc3ccc(Br)cc3F)ccc2c1)N1CCCCC1	none (no result: NPC1 prom act, ELG1 repair inh, ELG1 genotox, SMN2 splice up, Rab9 promoter act)
O=C(c1cc(-c2ccccc2Cl)nc2ccccc12)N1CCN(c2ccccn2)CC1	ELG1 repair inh 23µM (no result: NPC1 prom act, FLuc counter, SMN2 splice up, Rab9 promoter act)
